# Results from the supplement of paper PMC6555819.
# Assays:
# Experiment in all cases: PBM binding z-score (relative to random genomic background probes); higher = stronger binding; sequences stand for … in GC…GCGATTGACAGCGTAGAATGAAGG
# [1] = system: PPARg:RXRa DBDmut IVT, anti-RXR (DBD mutation: RXRa K156A/R161A, NR concentration 270 nM, RXRa partner concentration 90 nM)
# Outline: (§1)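 Probes were double-stranded and carried 34-nt variable regions with direct-repeat seeds, single-nucleotide variants, half-site ablations and random human genomic background sequences, printed on custom Agilent 4×180K protein-binding microarrays. Arrays were incubated 1 h with ligand-free nuclear receptor dimers in PBS pH 7.4, 2% milk, 0.02% Triton X-100, 1 mM DTT, 0.2 mg/mL BSA and 0.4 mg/ml salmon testes DNA. Antibodies against each partner (one per run) detected binding, and scanned fluorescence was regression-normalized. Binding z-scores use the random background probes as reference.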
# [2] = system: PPARg:RXRa IVT, anti-PPARg (NR concentration 270 nM, RXRa partner concentration 90 nM)
# Outline: as §1
# [3] = system: PPARg DBDmut:RXRa IVT, anti-PPARg (DBD mutation: PPARg1 K132A/R137A, NR concentration 270 nM, RXRa partner concentration 90 nM)
# Outline: as §1
# [4] = system: PPARg DBDmut IVT, anti-PPARg (DBD mutation: PPARg1 K132A/R137A, NR concentration 270 nM)
# Outline: as §1
# [5] = system: PPARg homodimer (NR concentration 180 nM)
# Outline: as §1
# [6] = system: PXR:RXRa (NR concentration 270 nM, RXRa partner concentration 90 nM)
# Outline: as §1
# [7] = system: PXR homodimer (NR concentration 270 nM)
# Outline: as §1
# [8] = system: RARa:RXR (NR concentration 270 nM, RXRa partner concentration 90 nM)
# Outline: as §1
# [9] = system: RARa homodimer (NR concentration 270 nM)
# Outline: as §1
# [10] = system: RARb:RXRa (NR concentration 270 nM, RXRa partner concentration 90 nM)
# Outline: as §1
# [11] = system: RARb homodimer (NR concentration 270 nM)
# Outline: as §1
# [12] = system: RARg:RXRa (NR concentration 270 nM, RXRa partner concentration 90 nM)
# Outline: as §1
# [13] = system: RARg homodimer (NR concentration 270 nM)
# Outline: as §1
# [14] = system: RXRa DBDmut IVT, anti-RXR (DBD mutation: RXRa K156A/R161A, NR concentration 90 nM)
# Outline: as §1
# [15] = system: RXRa homodimer (NR concentration 180 nM)
# Outline: as §1
# [16] = system: THRa:RXRa (NR concentration 90 nM, RXRa partner concentration 90 nM)
# Outline: as §1
# [17] = system: THRa homodimer (NR concentration 90 nM)
# Outline: as §1
# [18] = system: VDR homodimer (NR concentration 270 nM)
# Outline: as §1
Sequence,PBM binding z-score [1],PBM binding z-score [2],PBM binding z-score [3],PBM binding z-score [4],PBM binding z-score [5],PBM binding z-score [6],PBM binding z-score [7],PBM binding z-score [8],PBM binding z-score [9],PBM binding z-score [10],PBM binding z-score [11],PBM binding z-score [12],PBM binding z-score [13],PBM binding z-score [14],PBM binding z-score [15],PBM binding z-score [16],PBM binding z-score [17],PBM binding z-score [18]
TCATATTGGTAAATGCTAGGTGAAAGTCCGATCT,2.35,0.751,1.11,1.6,1.32,0.588,0.616,0.882,1.3,0.404,0.619,0.03,0.0161,1.7,0.255,0.808,0.878,0.578
TCTCGGAGGACATGAAAGGTCAGAGCTCGACATC,2.04,1.1,-0.0886,-0.561,2.54,3.59,0.0503,3.72,0.458,3.99,4.53,4.22,4.21,1.18,3.67,3.34,0.586,0.768
ATCTCTAGGTAACAAGTGCAGTGAAAGAGAGGAC,2.78,2.62,1.24,0.573,0.521,0.133,0.353,0.0235,0.451,0.586,0.571,0.393,0.624,-0.169,0.249,1.11,0.468,0.625
TCTATTAGTTGAAGGACAACCGACGAGTCCGTTT,2.84,0.286,0.961,1.19,1.31,1,1.09,0.65,1.51,0.981,0.756,0.368,0.728,2.05,0.435,0.552,0.684,1.62
AATACACGGTCACTAGGCCAGAGTAGGTACGAAT,2.08,3.87,1.22,1.13,0.988,0.0441,-0.0687,0.462,0.429,2.77,1.85,1.78,2.19,0.0529,0.672,0.48,-0.267,0.314
CCCGAAAGGTCGTGCTCAGGTGAGTATACCAAAC,0.981,1.75,0.719,0.627,2.37,3.19,0.159,4.35,0.613,4.01,2.89,5.06,4.02,2.2,4.95,4.1,1.71,1.48
TCTATTAGGTGAAGGGCAACCGACGAGTCCGTTT,5.49,4.75,1.19,0.901,1.58,0.47,0.805,0.687,0.733,2,1.59,1.07,1.35,1.57,0.977,1.42,0.828,1.67
CCTGCTATGTCATGGTCAGCTAATCTACAGTATG,0.893,0.445,0.205,0.546,-0.0268,-0.217,-0.359,-0.187,-0.218,0.913,0.419,0.518,0.62,0.877,0.209,-0.0552,-0.368,-0.566
TTACCAAAGTGAAGGTCGTTGATCCCTCTGTAGA,0.0303,0.266,-1.3,-0.698,0.00936,1.15,0.234,1,-0.568,0.632,0.733,0.112,-0.254,0.0594,0.926,0.74,-0.495,0.739
AGTCAAAGTTCATGTAGGTAACGTAAGATATGCT,0.795,4,1.62,2.1,3.26,5.3,5.21,3.76,0.859,4.81,3.73,5.31,5.84,4.74,4.45,2.65,-0.0581,4.64
CCGGCTGGGGCATAAGGTTACCATAAGCCAGCCC,-0.781,0.196,-2.71,-2.08,1.02,0.131,-0.484,1.23,-0.82,1.62,1.62,1.83,1.05,-1.59,0.983,1.93,0.912,-0.374
AGAATGAGGTTACCCAAGATCAGGGAAACGCTTG,3.03,2.92,1.56,1.21,0.367,1.58,-0.185,2.03,-0.0633,1.82,0.82,1.93,1.6,1.06,2.36,3.28,0.843,0.242
CTGACTGGGGCAGAAAGGTTACCATACCATCCGG,2.87,3.6,0.376,0.141,1.76,1.12,0.49,1.75,0.326,2.13,2.57,2.08,1.66,-0.154,1.88,1.34,-0.00368,0.339
TCGAGGAGGTTACCAATGGGGCATTCAGCTTTCT,1.15,1,-0.386,-0.775,0.8,1.05,-0.411,1.43,-0.136,1.67,1.69,2.85,1.13,0.716,1.83,1.06,-0.297,0.112
